Pf growth 48h – P. falciparum growth inhibition at 48 hours (one generation); P. falciparum luciferase growth in erythrocytes, 48 h; Potency, µM (titrated, usually from 28.7 µM), actives largely listed as inhibitors; actives 5.9% (n = 310,000); AID 504832
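Luminescence readout; reporter = integrated firefly luciferase in P. falciparum. RBC culture at 2% hematocrit, 0.1% parasitemia final, 37 C/5% CO2; decreased signal taken as growth inhibition.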
Shiga toxin inh – Shiga toxin inhibition | Vero cells, Shiga toxin protein synthesis inhibition reporter | inhibition, % at 38.7 µM | actives 9.2% (n = 290,000); in the data active = inhibition mostly above about 28%, no sharp cut-off; inactive = mostly below about 43%
Pf growth 96h – P. falciparum growth inhibition at 96 hour, primary screen for plastid delayed-death inhibitors; P. falciparum luciferase reporter growth, 96 h; Potency, µM (top dose mostly 28.7 µM), actives largely listed as inhibitors; actives 6.9% (n = 320,000); AID 504834
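Two parasite generations (96 h, 37 C, 5% CO2) of compound exposure in infected erythrocytes (0.05% parasitemia, 2% hematocrit). Luciferase-reporter P. falciparum; decreased luminescence indicates inhibited growth, aimed at apicoplast-acting delayed death.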
CHX counter – affects cycloheximide protein synthesis inhibition readout, counter-screen | AID 2314 | cell reporter, cycloheximide protein synthesis inhibition counterscreen | actives 12% (n = 300,000) | max response, %; in the data active = max response mostly above about 13%, no sharp cut-off; inactive = mostly below about 14%; also: read at 38.3 µM for the half of the compounds with a filed dose
LmPK inhibitor – blocks Leishmania mexicana pyruvate kinase activity; Q27686; AID 1721; purified LmPK, Kinase-Glo ATP luminescence, 1 h; actives 0.37% (n = 290,000); Potency, µM (titrated, usually from 57.5 µM), actives largely listed as inhibitors
Target sequence (Q27686 whole entry, looked up): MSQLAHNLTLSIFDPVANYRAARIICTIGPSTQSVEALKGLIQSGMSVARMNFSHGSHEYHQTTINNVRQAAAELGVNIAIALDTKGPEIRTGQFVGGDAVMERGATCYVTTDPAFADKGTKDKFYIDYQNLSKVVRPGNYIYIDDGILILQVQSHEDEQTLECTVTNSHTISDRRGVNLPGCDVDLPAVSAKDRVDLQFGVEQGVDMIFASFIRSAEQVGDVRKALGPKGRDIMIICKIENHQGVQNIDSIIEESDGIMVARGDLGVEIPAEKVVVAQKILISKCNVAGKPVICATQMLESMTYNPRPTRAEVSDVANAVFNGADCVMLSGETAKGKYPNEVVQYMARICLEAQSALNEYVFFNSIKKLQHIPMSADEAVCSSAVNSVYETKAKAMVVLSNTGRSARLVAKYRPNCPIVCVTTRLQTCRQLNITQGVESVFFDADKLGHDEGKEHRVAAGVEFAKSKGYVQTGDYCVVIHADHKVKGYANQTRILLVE
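qHTS format; LmPK 0.1 nM; substrates PEP 0.5 mM and ADP 0.1 mM. One-hour room-temperature incubation, then coupled luciferase luminescence; 0.5 nM enzyme wells mark activation.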
Numbers stand for hits; - = inactive; ? = inconclusive; . = no result shown; [ ] = remark or other dose. An excerpt weighted towards active compounds, which were near 22% of everything screened. Unless noted, calls follow the shape of the dose curve; as a rule, active = well fitted inhibition curve with a large enough effect; inconclusive = small, poorly fitted or top-dose-only effect, or another doubt; inactive = no such curve, though single readings can be large or run the other way.

SMILES	Pf growth 48h	Shiga toxin inh	Pf growth 96h	CHX counter	LmPK inhibitor
Cc1cc(-c2ccc(NC(=O)[C@@H]3CCCC[C@@H]3C(=O)O)c(C)c2)ccc1NC(=O)[C@@H]1CCCC[C@@H]1C(=O)O	-	-	-	-	-
COc1ccc2c(C(=O)CN3CCSCC3)c[nH]c2c1	-	40	-	32	-
COc1ccc(C(=O)COC(=O)c2ccc3c(c2)OCO3)c(OC)c1	-	.	-	.	.
COCCNC(=S)N1CCN(c2nc(-c3cccc(OC)c3)cs2)CC1	-	-	?	-	-
CCc1c(C)nc2c(C#N)c(C)[nH]n2c1=O	-	-	5.2µM	-	-
Cc1cccc(-c2nc(=S)c3c(o2)CCCC3)c1	-	129.5	.	48.5	-
Cc1c(NC(=O)c2cccc(-c3cc4ccccc4oc3=O)c2)cccc1-c1nc2ncccc2o1	?	-	?	-	-
O=C(CNC(=O)c1ccc(Br)o1)NCc1ccc(Cl)cc1	-	-	-	-	-
CCc1ccc(CNC(=O)CCCC(=O)n2nc(C)c3ccccc32)cc1	-	-	-	-	-
CC(=O)Nc1ccc(NC(=O)CSc2nnc(C)c(=O)[nH]2)cc1	-	-	-	-	-
CCC(C)c1ccccc1NC(=O)CN1CCN(C/C=C/c2ccccc2)CC1 (centres undefined)	?	-	13.1µM	-	-
COc1ccc(-c2csc(NC(=S)NC(=O)c3cc4ccccc4o3)n2)cc1Br	-	-	?	14	-
COc1cc(C2C(C#N)=C(N)OC3=C2C(=O)CCC3)c([N+](=O)[O-])cc1OC (centres undefined)	-	-	?	-	-
C/C(=N/OCC(=O)Nc1ccc(C)cc1C)c1cccs1	-	-	.	-	-
N/C(=N\OC(=O)CCCc1ccccc1)c1ccc([N+](=O)[O-])cc1	-	-	-	-	-
CC1(C2CC2)NC(=O)N(CC(=O)Nc2ccc(F)cc2F)C1=O (centres undefined)	-	.	-	.	.
Cc1ccc(S(=O)(=O)N2CCN(C(=O)CSc3nnc(C)s3)C2)cc1	.	-	4.15µM	-	-
CCCc1cc(C(=O)NC(C)C2CCCO2)cs1 (centres undefined)	-	71.4	-	40.4	-
NNC(=O)[C@H](Cc1ccccc1)NC(=O)NCCc1ccccc1	-	-	-	-	-
CN1\C(=C/C=C/C=C/C=[N+](C)C)C(C)(C)c2ccccc21	?	-	?	-	10µM
COc1ccc(Cl)cc1-c1n[nH]c(=S)n1C1CCCCC1	?	-	.	-	7.1µM
O=C(O)/C=C/c1cnc2ccccc2n1	-	-	-	-	-
CC(C)N1C(=O)C(Cc2nc3ccccc3c(=O)n2-c2ccccc2)c2ccccc21 (centres undefined)	9.3µM	-	9.3µM	-	-
OC(C#CCN1CCOCC1)c1cccs1 (centres undefined)	-	-	-[5.75 µM]	37	-
CCCC(NC(=O)C(C)Sc1nnnn1C1CC1)c1ccccc1 (centres undefined)	-	.	-	.	.
SMILES	Pf growth 48h	Shiga toxin inh	Pf growth 96h	CHX counter	LmPK inhibitor
O=C(COc1ccc2ccc(=O)oc2c1)N1CCN(C(=O)C2COc3ccccc3O2)CC1 (centres undefined)	?	-	?	-	-
O=S(=O)(NCc1cn2ccsc2n1)c1cccs1	-	-	-	23.4	-
CCN(CC)S(=O)(=O)c1ccc2[nH]cc(C(=O)NCCN3CCCCC3C)c(=O)c2c1 (centres undefined)	4.15µM	-	.	-	-
CCS(=O)(=O)NCCc1cc2c(OC)ccc(OC)c2[nH]c1=O	-	-	2.1µM	-	-
COc1ccc2oc(C(=O)OCC(=O)Nc3ccccc3)c(C)c2c1	-	34.7	-	29.1	-
CC(C)OC(=O)c1cc2c(ccn2-c2ccc(F)cc2)n1CC(=O)N1CCN(C(=O)c2ccco2)CC1	1.7µM	-	?	-	-
O=C(COc1ccc2oc(-c3ccccc3)cc(=O)c2c1)Nc1ccccc1	-	-	3.7µM	-	-
OC[C@@H]1[C@@H](c2ccc(F)cc2)C(c2cccc(Cl)c2)=NN1c1ccccc1	.	-	.	-	.
COc1ccc(Cc2nc3ccc(C(=O)NC(C)c4cnn(C)c4)cc3o2)cc1 (centres undefined)	-	-	?	-	-
CCCCNC(=O)CCc1nc2cccnc2n1Cc1ccccc1	-	-	-	-	-
CCc1ccc(NC(=O)C2CCN(S(=O)(=O)c3ccc4[nH]c(=O)ccc4c3)CC2)cc1	-	-	?	-	-
CC(C)CCN=Cc1c(O)n(-c2ccccc2)c(=O)c2ccccc12	.	-	?	-	-
CCCS(=O)(=O)NCCc1cc2ccc(C)cc2[nH]c1=O	-	28	-	12	-
Cc1[nH]n(-c2ccccc2)c(=O)c1N=Nc1ccccc1	-	-	-	23	-
CCCCOC(=O)Cn1c(=O)c2c(nc3n2CCCCN3c2ccc(C)cc2)n(C)c1=O	7.38µM	-	-	-	-
Cc1cc(C)nc(Sc2nc(Nc3ccccc3)nc(Sc3nc(C)cc(C)n3)n2)n1	?	-	?	-	-
CC(C)CNC(=S)N1CCN(c2nc(-c3ccc(Cl)cc3)cs2)CC1	-	-	10µM	-	-
O=C(COC(=O)C1CC1)Nc1ccc2c(c1)OCO2	-	-	-	36	-
COc1ccc2cc(C(=O)C3CCCN(Cc4cccc(C)n4)C3)ccc2c1 (centres undefined)	0.657µM	-	?	-	-
CC1CCCCN1CC(=O)Nc1ccccc1Sc1ccccc1 (centres undefined)	?	-	?	-	-
COc1ccc(OCCOc2ccccc2[N+](=O)[O-])cc1	-	-	-	38.7	-
COc1cccc(C(=O)C2CCCN(Cc3ccccn3)C2)c1 (centres undefined)	?	-	-	-	-
CC(C)C(C)NC(=O)CN1C(=O)NC2(CCc3ccccc32)C1=O (centres undefined)	-	-	-	-	-
CCn1c(NCc2ccco2)nc2ccccc21	-	-	?	-	-
Cc1cc(C)nc(SCC(=O)NCC2COc3ccccc3O2)n1 (centres undefined)	-	.	-	.	.
Cc1ccccc1Nc1nc(Nc2ccccc2C)nc(SC2=NCCS2)n1	10.4µM	-	.	-	-
Cc1cc(C)n(-c2ccc(C(=O)N3CCC(CO)(Cc4ccccc4)CC3)cc2)n1	?	-	?	-	-
Cc1ccc2cc(-c3noc(C(C)(C)C)n3)c(=O)[nH]c2c1	?	-	-	-	-
CN(C)c1ccc(/C=C/c2ccncc2)cc1	-	68.0	-	32.0	-
CCCS(=O)(=O)N1CCC(C(=O)NC2CCCC(C)C2C)CC1 (centres undefined)	-	-	9.3µM	-	-

Source: PubChem
